Assay [1] is described as follows: qHTS assay to identify small molecule antagonists of the vitamin D receptor (VDR) signaling pathway - cell viability counter screen (AID 743225). Also: nearly all actives have a fitted effect of over 50% in size. The note with it: VDR-bla HEK293T viability, CellTiter-Glo luminescence, 16 h; series mostly up to 61 µM. In short, it runs like this: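 Cytotoxicity toward the VDR-bla HEK 293T line was scored by ATP-based CellTiter-Glo luminescence, read in the wells already used for the beta-lactamase readout after 16 h compound treatment under 3 nM 1-alpha,25-dihydroxyvitamin D3 stimulation.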
(In general: qHTS replaces the single test concentration by a dilution series.)

The nature of assay [2]: qHTS assay to identify small molecule agonists of the NFkB signaling pathway (AID 1159509; active = well fitted curve in the direction sought with a large enough effect in the signal ratio in the repeat runs, not every such curve was filed as active; the % refers to the signal ratio). The following applies: NFkB-bla ME-180 cells, beta-lactamase FRET ratio, 5 h; series mostly up to 61 µM. In short, it runs like this:
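Beta-lactamase reporter assay run in quantitative high-throughput format on an NF-kB-responsive ME-180 line, with 5 hr compound treatment and a FRET-based blue/green fluorescence readout.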

The nature of assay [3]: qHTS assay to identify small molecule agonists of the NFkB signaling pathway - cell viability counter screen (AID 1159515; calls by dose curve; also: nearly all actives have a fitted effect of over 55% in size). The following applies: NFkB-bla ME-180 viability, CellTiter-Glo luminescence, 5 h; series mostly up to 61 µM. An outline of the steps:
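Tox21 library compounds were tested for cytotoxicity against NFkB-bla ME-180 cells during a 5 hr exposure at 37 C. CellTiter-Glo luminescence served as the viability read-out.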

Assay [4] in a line: qHTS assay to identify small molecule agonists of the endoplasmic reticulum stress response signaling pathway (AID 1159516; active = well fitted activation curve with a large enough effect in the signal ratio in the repeat runs, not every such curve was filed as active; the % refers to the signal ratio). The note with it: ESRE-bla HeLa, ER stress beta-lactamase reporter, 5 h; series mostly up to 61 µM. An outline of the steps:
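Fluorescence at 460 and 530 nm (405 nm excitation) reports beta-lactamase from an ER stress response element in HeLa cells treated 5 hr at 37 C.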

Assay [5] can be described thus: qHTS assay to identify small molecule agonists of the endoplasmic reticulum stress response signaling pathway - cell viability counter screen (AID 1159517; calls by dose curve; also: nearly all actives have a fitted effect of over 50% in size). The following applies: ESRE-bla HeLa viability, CellTiter-Glo luminescence, 5 h; series mostly up to 61 µM. An outline of the steps:
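Steps: seed 1,500 ESRE-bla HeLa cells per well; incubate overnight at 37 C, 5% CO2; add compounds in DMSO for 5 hr; run FRET substrate 2 hr RT; add CellTiter-Glo, wait 30 min, read luminescence.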

Assay [6] can be described thus: qHTS assay to identify small molecule antagonists of the retinoid-related orphan receptor gamma (ROR-gamma) signaling pathway - cell viability counter screen (AID 1159520). Also: nearly all actives have a fitted effect of over 50% in size. The note with it: Tet-on RORgamma CHO cells viability, ATP luminescence, 16 h; series mostly up to 92.4 µM. In short, it runs like this: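 Tet-on ROR gamma CHO cells were given compounds for 2 hr, then doxycycline hyclate at 1 uM final, and incubated 16 hr at 37 C. Viability was measured as ATP content by CellTiter-Glo luminescence.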

Assay [7] addresses Nuclear receptor ROR-gamma (Homo sapiens) (UniProt P51449). Briefly: qHTS assay to identify small molecule antagonists of the retinoid-related orphan receptor gamma (ROR-gamma) signaling pathway (AID 1159521;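 also: CHO cells with doxycycline inducible ROR-gamma driving an RORE luciferase reporter; top concentration of the series differs between compounds; nearly all actives have a fitted effect of over 50% in size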). The following applies: Tet-on RORgamma CHO cells, RORE-luciferase, 16 h; series mostly up to 92.4 µM. An outline of the steps: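 Readout: ONE-Glo luciferase luminescence, 30 min at room temperature. System: Tet-on RORγ CHO, RORE-LUC. Sequence: compound 2 h, doxycycline 1 uM final, 16 h at 37 C.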

Assay [8] in a line: qHTS assay to identify small molecule agonists of the AP-1 signaling pathway - cell viability counter screen (AID 1159525; calls by dose curve; also: nearly all actives have a fitted effect of over 55% in size). The following applies: ME-180 AP-1-bla cells viability, ATP luminescence, 5 h; series mostly up to 76.8 µM. In short, it runs like this:
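Same-well cytotoxicity counter screen of the Tox21 10K library in ME-180 cells. The readout is ATP-dependent luminescence after 5 h compound treatment. Data are normalised to DMSO and tetra n-octyl ammonium bromide controls.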

The nature of assay [9]: qHTS assay to identify small molecule agonists of the AP-1 signaling pathway (AID 1159526; calls by dose curve). The note with it: ME-180 (cervical carcinoma) AP-1-bla reporter, beta-lactamase FRET ratio, 5 h; series mostly up to 76.8 µM.
Assay [10] concerns the target Retinoic acid receptor RXR-alpha (Homo sapiens) (UniProt P19793). Briefly: qHTS assay to identify small molecule agonists of the RXR signaling pathway (AID 1159527; calls by dose curve; also: nearly all actives have a fitted effect of over 35% in size). The following applies: HEK293T RXRa-UAS-bla, beta-lactamase ratio, 16 h; series mostly up to 76.8 µM. In short, it runs like this:
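Reporter activation is measured as beta-lactamase activity via FRET substrate cleavage (emission 460/530 nm) in HEK 293T cells expressing an RXR-alpha-driven bla construct, following 16 hr compound exposure at 37 C.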

Assay [11] is described as follows: qHTS assay to identify small molecule agonists of the RXR signaling pathway - cell viability counter screen (AID 1159529). Also: nearly all actives have a fitted effect of over 50% in size. The following applies: RXR-alpha-bla HEK293T viability, CellTiter-Glo, 16 h; series mostly up to 76.8 µM. An outline of the steps:
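Tox21 10K compounds were tested for cytotoxicity against GeneBLAzer RXR-alpha HEK 293T cells grown in 2% charcoal-stripped FBS. Exposure lasted 16 hr at 37 C, 5% CO2; viability read by CellTiter-Glo luminescence.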

Assay [12] is described as follows: qHTS assay to identify small molecule antagonists of the retinoid acid receptor (RAR) signaling pathway - cell viability counter screen (AID 1159551). Also: nearly all actives have a fitted effect of over 35% in size. The following applies: C3RL4 cells viability, ATP luminescence (CellTiter-Glo), 6 h; series mostly up to 92.4 µM. An outline of the steps: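 In this counter screen, the RARE-luciferase line C3RL4 was exposed for 6 h at 37 C and 5% CO2 to compounds with retinol at 1 uM final. Cellular ATP, read by luminescence, served as the viability measure.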

A short description of assay [13]: qHTS assay to identify small molecule antagonists of the retinoic acid receptor (RAR) signaling pathway (AID 1159552; also: nearly all actives have a fitted effect of over 50% in size). The following applies: C3RL4 RARE luciferase reporter, retinol-stimulated, 6 h; series mostly up to 92.4 µM. In short, it runs like this:
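Overnight-plated C3RL4 reporter cells get compound, then retinol to 1 uM final; plates sit 6 hr at 37 C, 5% CO2. A luciferase reagent is added and light output recorded after 30 min at room temperature.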

Assay [14] can be described thus: qHTS assay to identify small molecule agonists of the retinoic acid receptor (RAR) signaling pathway (AID 1159553). Also: potency is read from the fitted curve at half-maximal effect. The following applies: C3RL4 RARE luciferase reporter, agonist, 6 h; series mostly up to 73.3 µM. In short, it runs like this:
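In this cell-based screen, 1,000 C3RL4 cells per well were cultured overnight, dosed with test chemicals in DMSO for 6 hr, and assessed for RARE luciferase luminescence.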

Assay [15] in a line: qHTS assay to identify small molecule antagonists of the estrogen related receptor (ERR) signaling pathway from Tox21 library - cell viability counter screen (AID 1224834). Also: nearly all actives have a fitted effect of over 30% in size. The note with it: ERR reporter cells viability, CellTiter-Fluor, 17.5 h; series mostly up to 92.4 µM. In short, it runs like this: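 Counter screen run in ERR cells (2,000 cells/well): cells pre-incubated 6 h, then treated with compounds for 17.5 h at 37 C. Fluorescence was read 30 min after CellTiter-Fluor addition.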

The target in assay [16] is Luciferin 4-monooxygenase (Photinus pyralis) (UniProt P08659). Description: qHTS assay to identify small molecule inhibitors of firefly luciferase (AID 1224835). Also: nearly all actives have a fitted effect of over 25% in size. Also: potency is read from the fitted curve at half-maximal effect. The note with it: purified P. pyralis luciferase, luminescence inhibition; series mostly up to 115 µM. An outline of the steps:
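Biochemical qHTS: compounds run as interplate titrations against purified firefly enzyme, with D-luciferin and ATP each at its KM concentration. Light output recorded by CCD imaging.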

Assay [17] in a line: qHTS assay to identify small molecule agonists of the constitutive androstane receptor (CAR) signaling pathway - cell viability counter screen (AID 1224836). Also: nearly all actives have a fitted effect of over 45% in size. The following applies: HepG2-CYP2B6-hCAR viability, CellTiter-Fluor, 23 h, PK11195 added to every well; series mostly up to 92.4 µM. In short, it runs like this:
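Fluorescence from CellTiter-Fluor indicates live cells after 23 h exposure. The human hepatoma line expresses hCAR and a CYP2B6-2.2kb reporter. Incubation medium contains 0.75 uM PK11195 (final).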

Assay [18] can be described thus: qHTS assay to identify small molecule antagonists of the constitutive androstane receptor (CAR) signaling pathway - cell viability counter screen (AID 1224837). Also: nearly all actives have a fitted effect of over 45% in size. The note with it: HepG2-CYP2B6-hCAR viability, CellTiter-Fluor, 23 h, co-treated with 50 nM CITCO; series mostly up to 92.4 µM. In short, it runs like this: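 CITCO at 50 nM final was added alongside compounds (15 concentrations) to double-stable hCAR/CYP2B6-2.2kb HepG2 cells. Following 23 hr at 37 C, cell viability was quantified by CellTiter-Fluor fluorescence intensity.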

For assay [19], the target named is Nuclear receptor subfamily 1 group I member 3 (Homo sapiens) (UniProt Q14994). Description: qHTS assay to identify small molecule antagonists of the constitutive androstane receptor (CAR) signaling pathway (AID 1224838). Also: nearly all actives have a fitted effect of over 40% in size. The note with it: HepG2-CYP2B6-hCAR luciferase, CITCO-stimulated, 24 h; series mostly up to 92.4 µM. An outline of the steps:
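Inhibition of CITCO-driven (50 nM final) CYP2B6 reporter expression is measured in HepG2 cells stably carrying hCAR. Fifteen compound concentrations are applied for 24 h at 37 C, followed by luciferase luminescence.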

Assay [20] has the same target. Briefly: qHTS assay to identify small molecule agonists of the constitutive androstane receptor (CAR) signaling pathway (AID 1224839). Also: nearly all actives have a fitted effect of over 15% in size. The following applies: HepG2 hCAR CYP2B6-luciferase, agonist mode, 24 h; series mostly up to 92.4 µM. An outline of the steps:
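Stable hCAR/CYP2B6-2.2kb HepG2 line in DMEM with 10% FBS; compounds (15 concentrations) and 0.75 uM PK11195 final, 24 h at 37 C/5% CO2, then ONE-Glo luminescence after 30 min.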

Records with an inconclusive call do not appear. Unmarked numbers belong to inactive results. Active and inactive are the calls of the source. Unless noted, calls follow the shape of the dose curve; as a rule, active = well fitted curve in the direction sought with a large enough effect in the repeat runs; inconclusive = weak or mixed curves; inactive = no such curve, though single readings can be large; an effect the other way counts as inactive or inconclusive.

Luciferin 4-monooxygenase (Photinus pyralis), sequence (P08659 whole entry, looked up): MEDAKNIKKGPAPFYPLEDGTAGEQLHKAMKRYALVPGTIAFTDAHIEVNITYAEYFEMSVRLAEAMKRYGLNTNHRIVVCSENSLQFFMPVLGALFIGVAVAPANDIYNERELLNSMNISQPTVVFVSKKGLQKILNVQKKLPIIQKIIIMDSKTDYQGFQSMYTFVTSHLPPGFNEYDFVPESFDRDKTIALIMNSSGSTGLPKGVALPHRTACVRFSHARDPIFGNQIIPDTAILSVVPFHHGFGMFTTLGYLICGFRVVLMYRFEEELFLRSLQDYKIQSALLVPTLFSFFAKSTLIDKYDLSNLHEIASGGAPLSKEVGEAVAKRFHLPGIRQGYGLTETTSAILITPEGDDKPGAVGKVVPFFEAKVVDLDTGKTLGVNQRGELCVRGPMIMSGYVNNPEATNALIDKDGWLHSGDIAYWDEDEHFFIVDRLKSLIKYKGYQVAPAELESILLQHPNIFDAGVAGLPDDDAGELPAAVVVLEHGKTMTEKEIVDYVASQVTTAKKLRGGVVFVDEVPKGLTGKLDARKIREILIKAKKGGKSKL
Retinoic acid receptor RXR-alpha (Homo sapiens), sequence (P19793 whole entry, looked up): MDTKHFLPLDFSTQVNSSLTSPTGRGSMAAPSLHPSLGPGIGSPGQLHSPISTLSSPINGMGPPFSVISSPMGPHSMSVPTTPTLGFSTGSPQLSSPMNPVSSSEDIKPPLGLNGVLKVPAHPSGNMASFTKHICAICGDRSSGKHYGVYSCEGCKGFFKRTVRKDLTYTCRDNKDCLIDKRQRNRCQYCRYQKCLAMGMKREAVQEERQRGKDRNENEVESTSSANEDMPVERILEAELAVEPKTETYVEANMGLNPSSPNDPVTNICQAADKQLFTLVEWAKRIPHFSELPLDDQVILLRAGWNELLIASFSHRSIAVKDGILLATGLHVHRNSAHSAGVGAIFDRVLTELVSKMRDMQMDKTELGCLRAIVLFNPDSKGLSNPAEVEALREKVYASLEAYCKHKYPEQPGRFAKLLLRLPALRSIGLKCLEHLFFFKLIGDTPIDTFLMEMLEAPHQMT
Nuclear receptor subfamily 1 group I member 3 (Homo sapiens), sequence (Q14994 whole entry, looked up): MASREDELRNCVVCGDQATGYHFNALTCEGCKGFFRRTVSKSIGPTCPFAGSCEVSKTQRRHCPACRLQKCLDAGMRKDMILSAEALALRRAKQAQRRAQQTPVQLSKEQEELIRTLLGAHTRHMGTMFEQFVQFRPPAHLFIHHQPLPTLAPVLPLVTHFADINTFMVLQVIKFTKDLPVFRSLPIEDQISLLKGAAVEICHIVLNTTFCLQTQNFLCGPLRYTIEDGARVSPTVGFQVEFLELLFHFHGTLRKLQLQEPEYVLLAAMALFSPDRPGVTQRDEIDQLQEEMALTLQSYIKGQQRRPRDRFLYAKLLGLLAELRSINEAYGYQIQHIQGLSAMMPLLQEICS

In the case of `CCCc1ccc(O)cc1`, the result in assay [1], in assay [2], in assay [3], in [4], in assay [5] and in assay [6] was inactive. The result in assay [7], in [8], in assay [9], in [11], in [12] and in assay [13] was inactive. For the same compound, the outcome in assay [15], in assay [17] and in [18] was inactive. For the same compound, the Potency entry in [10], in [14], in [16], in assay [19] and in assay [20] was “inactive” each time.
`Cc1ccc2c(c1)C(=O)c1ccccc1C2=O`: the compound was called inactive in assay [1], in assay [2], in assay [3], in [4], in assay [5] and in [6]. For the same compound, the compound was called inactive in assay [7], in [8], in assay [9], in assay [11], in assay [12] and in [13]. In addition, the outcome in assay [15], in assay [17] and in [18] was inactive. The Potency result in [10] and in assay [19] was “inactive” throughout. Moreover, the figures for the Potency in assay [14] and in assay [16] were 4.31 µM (active) and 14.1 µM (active), respectively.
As for `CO[Si](CCCn1c(=O)n(CCC[Si](OC)(OC)OC)c(=O)n(CCC[Si](OC)(OC)OC)c1=O)(OC)OC`, the call in assay [1], in assay [2], in assay [3], in assay [4], in [5] and in assay [6] was inactive. For the same compound, the compound was classed as inactive in assay [7], in assay [8], in [9], in [11], in [12] and in assay [13]. Also, the result in [15], in assay [17] and in [18] was inactive. Further, the Potency entry in [10], in [14], in [16], in [19] and in [20] was “inactive” in each case.
Regarding `OC1(c2ccc(Cl)cc2)CCNCC1`, the compound was classed as inactive in assay [1], in assay [2], in assay [3], in assay [4], in assay [5] and in [6]. Also, the compound was called inactive in [7], in [8], in [9], in assay [11], in [12] and in assay [13]. Besides, the result in [15], in assay [17] and in assay [18] was inactive. Further, the Potency result in assay [10], in assay [14], in assay [16], in [19] and in assay [20] was “inactive” each time.
Consider `CCOCCOCC`, for which the compound was classed as inactive in assay [1], in assay [2], in assay [3], in [4], in assay [5] and in assay [6]. Moreover, the compound was classed as inactive in [7], in [8], in assay [9], in [11], in assay [12] and in [13]. Further, the compound was classed as inactive in assay [15], in [17] and in assay [18]. Besides, the Potency result in assay [10], in assay [14], in [16] and in assay [19] was “inactive” throughout.
As for `CCCCC1CCC(O)CC1` (stereo unspecified), the compound was called inactive in assay [1], in assay [2], in [3], in assay [4], in assay [5] and in [6]. The outcome in assay [7], in assay [8], in assay [9], in assay [11], in assay [12] and in assay [13] was inactive. Besides, the compound was classed as inactive in [15], in assay [17] and in assay [18]. Moreover, the Potency result in [10], in assay [14], in assay [16] and in assay [19] was “inactive” in each case.
In the case of `Cc1ccccc1C(N)=O`, the call in assay [1], in [2], in assay [3], in assay [4], in [5] and in assay [6] was inactive. The compound was called inactive in assay [7], in assay [8], in assay [9], in assay [11], in assay [12] and in assay [13]. For the same compound, the compound was classed as inactive in assay [15], in assay [17] and in assay [18]. Moreover, the Potency result in assay [10], in assay [14], in [16] and in assay [19] was “inactive” each time.

The values are drawn from PubChem BioAssay (Tox21).
